The list is not random: actives were taken first. Their share in the collection is about 3.3%.
PRMT1 FP inh – blocks human protein arginine methyltransferase 1. Q99873. recombinant PRMT1, activity-based probe fluorescence polarization. inhibition, % at 2.79 µM. 1.3% of 370,000 active;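 active = inhibition above about 21% made by adding two undisclosed values, limit read from the data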
UHRF1 MBD2 ctr – human UHRF1 methylated DNA binding inhibitors; UHRF1 binding to methylated oligo, TR-FRET; Q96T88; AID 687016; 0.75% of 370,000 active; inhibition, % at 4.4 µM; in the data active = inhibition above about 21%;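 also: UHRF1 SRA domain binding a hemimethylated CpG hairpin DNA probe; 0% = median of test compound wells and 100% = reference inhibitor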
PfGluPho inh – PfG6PD (Plasmodium falciparum) enzyme inhibition; PfGluPho enzyme, NADPH resazurin-diaphorase fluorescence; inhibition, % at 20 µM; 0.78% of 350,000 active; AID 504690;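 active = inhibition reaching at least a set limit at 20 µM in the primary screen, cut at about 59% in these data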;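 also: 0% = DMSO wells with substrate and 100% = DMSO wells lacking glucose-6-phosphate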
PfM18AAP inh – PfM18AAP enzyme inhibition | recombinant PfM18AAP, H-Glu-NHMec fluorogenic cleavage | inhibition, % at 7.35 µM | 1.2% of 290,000 active | AID 1822;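 active = inhibition above the campaign mean inhibition over all tested compounds plus 3 SD, cut at about 28% in these data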;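 also: 0% = plate median of test compound wells and 100% = 2 mM ZnCl2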
MBD2 DNA inh – inhibitors of human MBD2 binding to methylated oligonucleotide. Q9UBB5. TR-FRET. inhibition, % at 4.4 µM. 0.31% of 370,000 active; in the data active = inhibition above about 13%
Target sequence (Q9UBB5 whole entry, looked up): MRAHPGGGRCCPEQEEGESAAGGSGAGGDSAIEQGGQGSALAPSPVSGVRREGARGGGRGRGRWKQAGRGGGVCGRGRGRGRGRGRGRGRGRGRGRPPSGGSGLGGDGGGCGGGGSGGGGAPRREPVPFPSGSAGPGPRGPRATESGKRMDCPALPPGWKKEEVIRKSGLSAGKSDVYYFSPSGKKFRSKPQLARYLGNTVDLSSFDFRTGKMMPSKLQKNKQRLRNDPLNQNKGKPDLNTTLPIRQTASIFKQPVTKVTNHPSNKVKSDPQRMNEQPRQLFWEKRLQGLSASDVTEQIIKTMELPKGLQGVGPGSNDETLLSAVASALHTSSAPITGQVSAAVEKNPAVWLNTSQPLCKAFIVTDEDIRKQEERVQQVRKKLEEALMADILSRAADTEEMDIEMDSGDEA
* marks the source's active call; other numbers are inactive results; / = no result given.

SMILES | PRMT1 FP inh | UHRF1 MBD2 ctr | PfGluPho inh | PfM18AAP inh | MBD2 DNA inh
O=CNCC(=O)NC1CCCCCC1 | -5 | 24* | -5 | 5 | -3
CC(C)=CCOc1ccc2ccc(=O)oc2c1 | -4 | 1 | 3 | 10 | -3
Cc1cnc(C(=O)OCC(=O)N2C(C)CCCC2C)cn1 (stereo not drawn) | -4 | 24* | -5 | / | -1
CCOc1ccc(N(C)Cc2cc(=O)oc3ccc(OCC)cc23)cc1 | 5 | 22* | 6 | 6 | 3
CC(=O)c1cnc(-c2cccc(Cl)c2)s1 | 1 | 37* | 16 | -2 | 5
Cc1ccc(NC(=O)C2CCN(S(=O)(=O)c3ccc4c(c3)OCCCO4)CC2)nc1 | -6 | 34* | -3 | / | 5
C=CCN1C(=O)[C@@H](CC(=O)N2CCCC2)[C@]2(C(=O)OC)CCCCC=C12 | -3 | -1 | / | / | 0
CCCCNc1c2c3c(cccc3n(C)c1=O)C(=O)c1ccccc1-2 | / | / | 13 | 2 | /
O=C(O)c1cc(-c2c[nH]c3ccccc23)nc2ccc3ccccc3c12 | 4 | 21* | -5 | 2 | 1
COc1cc2cc(C(c3nnnn3C3CCCC3)N3CCCCC3)c(=O)[nH]c2cc1OC (stereo not drawn) | 0 | 16 | 7 | 2 | 0
CCc1ccc2[nH]c3nc(N/N=C/c4cccc(O)c4)nnc3c2c1 | 0 | 43* | -6 | 8 | -7
CCN(CC)C(=O)CC[C@@H]1CC[C@]2(CCCN(Cc3ccc(Br)cc3)C2)O1 | 1 | -1 | / | / | -4
COC(=O)[C@H](C(C)C)N(CCCc1cn(CC2CCCCC2)nn1)S(=O)(=O)c1ccc(F)cc1Br | -3 | 10 | / | / | -5
Cc1cc2c(cc1C)-n1nnnc1C(N1CCN(CC(=O)N3CCCC3)CC1)C(=O)N2 (stereo not drawn) | 0 | -2 | / | / | -3
Cn1cccc1C1C(C#N)=C(N)OC2=C1C(=O)CCC2 (stereo not drawn) | -3 | 1 | -1 | 28* | -4
CCOC(=O)[C@@]12CCC3=C1N(CCC3)C(=O)[C@H](CC(=O)N1CCC(c3ccccc3)CC1)C2 | 1 | 0 | / | / | 3
O=C(CC1C(=O)NCCN1Cc1cccc(C(F)(F)F)c1)NC1CCOCC1 (stereo not drawn) | -2 | -2 | 3 | 5 | -3
CC(C)C(C)(C#N)NC(=O)CSc1nc2scc(-c3ccco3)c2c(=O)n1-c1ccccc1 (stereo not drawn) | 22* | -3 | 16 | -20 | -3
O=C(Nc1ncc([N+](=O)[O-])s1)c1cccs1 | 6 | 2 | 27 | -4 | -1
COc1ccccc1NC(=O)CCc1nc2ccccc2s1 | -1 | -2 | 17 | -8 | -4
Cc1ccc(S(=O)(=O)N2CCN(CC(=O)Nc3ccnn3C3CCCC3)CC2)cc1 | -10 | -1 | -14 | / | 1
O=C(O)c1ccccc1C(=O)Nc1nccs1 | 1 | 1 | -1 | -5 | -2
CN(C)S(=O)(=O)c1ccc(Cl)c(C(=O)Nc2nc3ccccc3[nH]2)c1 | 0 | 39* | 0 | 2 | 2
O=C(O)c1ccc(/C=N/n2c(C3CCCCC3)n[nH]c2=S)cc1 | 0 | -2 | 12 | 30* | 2
COCN(C#N)c1nc(N(C)C)nc(N(C)C)n1 | -2 | 45* | 7 | -1 | 0
SMILES | PRMT1 FP inh | UHRF1 MBD2 ctr | PfGluPho inh | PfM18AAP inh | MBD2 DNA inh
C[C@H](O)[C@@H]1CN2CCc3c([nH]c4cccc(-c5ccccc5)c34)[C@@H]2C[C@@H]1N(C)CC1CCCCC1 | 1 | 0 | / | / | -6
COc1ccc(S(=O)(=O)N=C2C=C(C)C(=O)C(C)=C2)cc1 | -2 | -5 | 23 | -31 | -7
CCOC(=O)CNC(=O)N(C)[C@H]1C[C@H]2c3[nH]c4c(-c5ccccc5)cccc4c3CCN2C(=O)[C@H]1[C@H](C)O | 2 | 0 | / | / | -3
COc1ccc(-c2cc3ccc(OCC(C)=O)cc3oc2=O)cc1 | -1 | 23* | 4 | 5 | 12
O=C1c2ccccc2NC2(CCCC2)N1O | -2 | 80* | -20 | -5 | 2
CC(Sc1nc2ccccc2c(=O)n1CC1CCCO1)C(=O)N(C)c1ccccc1 (stereo not drawn) | -4 | -3 | -2 | / | -1
N/C(Cc1ccc(Cl)cc1Cl)=N\OC(=O)c1ccccc1F | 4 | 9 | -4 | -13 | 0
CCOC(=O)c1c(NC(=O)C2c3ccccc3Oc3ccccc32)sc(C(N)=O)c1C | -5 | 22* | 13 | 2 | 5
Cc1cccc(Cn2cc(CN3CC(N4CCN(CCOC(=O)c5cc6ccccc6o5)CC4)CS3(=O)=O)nn2)c1 (stereo not drawn) | 2 | 9 | / | / | 1
CS(=O)(=O)N(CC(=O)N1CCCCCC1)c1ccc(Cl)cc1 | -2 | 29* | -5 | -1 | -2
CCc1ccc2nc(/N=C(\N)NC(=O)c3ccccc3)nc(C)c2c1 | -1 | 1 | -7 | 0 | 0
O=C(NCc1n[nH]c(=S)n1-c1ccc(Cl)c(Cl)c1)c1ccc(S(=O)(=O)N2CCCCC2)cc1 | 23* | 1 | 22 | 10 | -1
CCCCn1nnnc1C1(C)CCC(=O)N1CCc1ccc(O)cc1 (stereo not drawn) | 1 | 3 | / | / | 7
CC(C)NC(=O)N[C@@H]1C[C@@H]2O[C@H](CO)CC[C@@H]2O[C@@H]1CCc1ccc(-c2ccccc2F)cc1 | 1 | 2 | / | / | 8
CCOC(=O)N1CCC(=NNc2nc3ccccc3s2)CC1 | -2 | -2 | 2 | 29* | -4
CC1=CC(=O)N(c2cccc3c(N4C(=O)C=C(C)C4=O)cccc23)C1=O | 10 | 23* | 21 | / | 15*
COc1cc(/C=N/Nc2cc(C)nc(NS(=O)(=O)c3ccc(C)cc3)n2)ccc1O | 0 | -3 | 8 | 30* | -4
Cc1ccc(S(=O)(=O)N2CCCCC2)cc1NC(=O)COC(=O)c1cccn1C | 4 | 40* | 5 | / | 3
CC(=O)c1cc(-c2cccc(C#N)c2)c(=O)n2c1CCC2 | 3 | 0 | / | / | 2
Clc1ccc(Cl)c(-c2ccc(/C=N/c3ncn[nH]3)o2)c1 | -2 | -6 | 0 | 30* | 0
O=C(O)c1ccc([N+](=O)[O-])c(CS(=O)(=O)c2ccc(Cl)cc2)c1 | 2 | 3 | -6 | -3 | 1
COc1ccc(S(=O)(=O)N2CCCCC2)cc1NC(=O)CCc1nc2ccccc2c(=O)[nH]1 | 1 | -1 | -11 | / | -8
COc1cc(OC)c(-n2cc(-c3ccc(OC)c(OC)c3)[nH]c2=S)cc1Cl | 4 | -2 | 48 | 32* | 6
C#CCOCCOCCOCCNc1nc(N2CCN(C(=O)CCCCCCCCCCNC(=O)[C@@H](CCSC)n3cc(CCO)nn3)CC2)nc(N2CCN(C(=O)CCCCCCCCCCNC(=O)[C@H](CCCN=C(N)N)n3cc(C[C@@H](C)CC)nn3)CC2)n1 | / | / | 69* | / | /

Source: PubChem (several laboratories)
